According to PubChem BioAssay (NCI):
About 79,000 compounds went through this panel and 15% of them were active in at least one assay; those are over-represented in the sample as a whole. Active and inactive are the calls of the source. No stated cut-off is given here; in the data, active means growth inhibition above about 70%; inactive means the rest.

How the values were obtained:
[1] = NCI Yeast Anticancer Drug Screen. Data for the rad50 strain (AID 155);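 further: 0% = growth of vehicle-only cultures of the same strain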; conditions: S. cerevisiae rad50 strain growth inhibition, active compounds read high
How it was run: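 Growth of the mutant yeast was measured after compound exposure and referenced to vehicle-treated cultures.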

[2] = NCI Yeast Anticancer Drug Screen. Data for the mec2-1 strain (AID 157); conditions: S. cerevisiae mec2-1 strain, active compounds read high
How it was run: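 Compounds were applied to mec2-1 yeast cells. Their growth was then compared with that of vehicle-treated cultures to give growth inhibition.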

[3] = NCI Yeast Anticancer Drug Screen. Data for the sgs1 mgt1 strain (AID 161);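 further: 0% = growth of cultures given vehicle only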; conditions: S. cerevisiae sgs1 mgt1 strain, active compounds read high
How it was run: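 Yeast cells carrying a defined DNA-repair defect were exposed to test compounds. Growth inhibition was measured relative to vehicle-treated controls.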

[4] = NCI Yeast Anticancer Drug Screen. Data for the cln2 rad14 strain (AID 165);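 further: 0% = growth equal to vehicle treated cultures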; conditions: S. cerevisiae cln2 rad14 strain, active compounds read high
How it was run: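 Strain: cln2 rad14 yeast, altered in cell cycle control and DNA damage repair. Read-out: growth inhibition vs vehicle.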

[5] = NCI Yeast Anticancer Drug Screen. Data for the bub3 strain (AID 167); conditions: S. cerevisiae bub3 mutant strain, active compounds read high
How it was run: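 Whole-cell yeast assay. The mutant strain was incubated with compounds, and growth inhibition was determined by comparison with vehicle-treated cells.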

[6] = NCI Yeast Anticancer Drug Screen. Data for the mlh1 rad18 strain (AID 175); conditions: S. cerevisiae mlh1 rad18 strain growth inhibition, active compounds read high
How it was run: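 A repair-deficient yeast strain is exposed to test compound, and growth is scored relative to vehicle-treated controls.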

[7] = at 5.0 µM (retest, dose inferred, filed as 0.5)
[8] = at 50.0 µM (retest, dose inferred, filed as 5.0)

Measured: growth inhibition

C(C#Cc1ccccc1)#CCc1ccccc1
inactive: [1]; [7] 2% | [1]; [8] 17% | [1]; at 50.0 µM 19% | [2]; [7] 7% | [2]; [8] 16% | [2]; at 50.0 µM 28.9% | [3]; [7] 1% | [3]; [8] 39% | [3]; at 50.0 µM 54.6% | [4]; [7] 1% | [4]; [8] 7% | [4]; at 50.0 µM 6.5% | [5]; [7] 1% | [5]; [8] 13% | [5]; at 50.0 µM 47.2% | [6]; [7] -1% | [6]; [8] 21%
active: [6]; at 50.0 µM 74.1%

O=C(O)c1ccc2c(c1)CC1(C2)Cc2cc3c(cc2C1=O)CCC3 (stereo not given)
active: [1]; at 50.0 µM 84.3% | [2]; at 50.0 µM 83.8% | [3]; at 50.0 µM 79.5% | [4]; at 50.0 µM 83.1% | [5]; at 50.0 µM 81.8% | [6]; at 50.0 µM 79.9%
inactive: [1]; [7] 34% | [1]; [8] 34% | [2]; [7] 22% | [2]; [8] 22% | [3]; [7] 19% | [3]; [8] 19% | [4]; [7] 21% | [4]; [8] 21% | [5]; [7] 12% | [5]; [8] 12% | [6]; [7] 25% | [6]; [8] 25%

COC1(OC)OC2=C(OC1(OC)OC)c1ccccc1C2=O
inactive: [1]; [7] 8% | [1]; [8] 12% | [1]; at 50.0 µM 37.9% | [2]; [7] 9% | [2]; [8] 14% | [2]; at 50.0 µM -13.1% | [3]; [7] 5% | [3]; [8] 7% | [3]; at 50.0 µM -11.8% | [4]; [7] 5% | [4]; [8] 3% | [4]; at 50.0 µM -15.2% | [5]; [7] 4% | [5]; [8] 8% | [5]; at 50.0 µM -16.6% | [6]; [7] 14% | [6]; [8] 12% | [6]; at 50.0 µM -55.2%

[N-]=[N+]=Nc1c(Cc2ccccc2)c(=O)oc2ccccc12
inactive: [1]; [7] 15% | [1]; at 50.0 µM 65.3% | [2]; [7] -8% | [2]; [8] 58% | [3]; [7] 3% | [4]; [7] 11% | [4]; [8] 35% | [4]; at 50.0 µM 58.8% | [5]; [7] -17% | [6]; [7] -3% | [6]; at 50.0 µM 66.9%
active: [1]; [8] 73% | [2]; at 50.0 µM 73.9% | [3]; [8] 73% | [3]; at 50.0 µM 75.7% | [5]; [8] 87% | [5]; at 50.0 µM 77.7% | [6]; [8] 82%

CCOC(C)c1ccccc1 (stereo not given)
inactive: [1]; [7] 39% | [1]; at 50.0 µM -37% | [2]; [7] 42% | [2]; at 50.0 µM -5.85% | [3]; [7] 16% | [3]; [8] 62% | [3]; at 50.0 µM 30.8% | [4]; [7] 10% | [4]; [8] 59% | [4]; at 50.0 µM -16.9% | [5]; [7] 19% | [5]; at 50.0 µM -0.8% | [6]; [7] 64% | [6]; at 50.0 µM -0.2%
active: [1]; [8] 90% | [2]; [8] 99% | [5]; [8] 99% | [6]; [8] 99%

CCOC(=O)C(CCSC)C(=O)OCC
active: [4]; at 50.0 µM 76.1%
inactive: [1]; [7] -1% | [1]; [8] -2% | [1]; at 50.0 µM 11% | [2]; [7] 2% | [2]; [8] 2% | [2]; at 50.0 µM 12.8% | [3]; [7] 4% | [3]; [8] -2% | [3]; at 50.0 µM -0.15% | [4]; [7] 1% | [4]; [8] -1% | [5]; [7] -3% | [5]; [8] 3% | [5]; at 50.0 µM -2.4% | [6]; [7] -3% | [6]; [8] -4% | [6]; at 50.0 µM 2.35%

N#Cc1c(SCc2ccc(Cl)cc2)nsc1Nc1ccc(Cl)cc1
active: [1]; [7] 90% | [1]; [8] 95% | [1]; at 50.0 µM 86.2% | [2]; [7] 91% | [2]; [8] 95% | [2]; at 50.0 µM 88% | [3]; [7] 91% | [3]; [8] 98% | [3]; at 50.0 µM 87.2% | [4]; [7] 87% | [4]; [8] 97% | [4]; at 50.0 µM 87.7% | [5]; [7] 86% | [5]; [8] 98% | [6]; [7] 93% | [6]; [8] 93% | [6]; at 50.0 µM 86%
inactive: [5]; at 50.0 µM 21%

CCCCCC=C(c1cc(Br)cc(C(=O)O)c1O)c1cc(Br)cc(C(=O)O)c1O
inactive: [1]; [7] 2% | [2]; [7] 0% | [3]; [7] 0% | [4]; [7] 2% | [4]; at 50.0 µM 67.1% | [5]; [7] 0% | [5]; at 50.0 µM 69% | [6]; [7] 4%
active: [1]; [8] 91% | [1]; at 50.0 µM 89.2% | [2]; [8] 95% | [2]; at 50.0 µM 85.8% | [3]; [8] 95% | [3]; at 50.0 µM 82.8% | [4]; [8] 94% | [5]; [8] 94% | [6]; [8] 94% | [6]; at 50.0 µM 88.9%

C=C(CCC(C)C1CCC2(C)C3=C(CC(O)C12C)C1(C)CCC(O)C(C)(C)C1CC3)C(C)C(=O)O (stereo not given)
active: [1]; [8] 88% | [1]; at 50.0 µM 84.1% | [2]; [8] 91% | [2]; at 50.0 µM 83% | [3]; [8] 90% | [3]; at 50.0 µM 84.8% | [4]; [8] 96% | [4]; at 50.0 µM 87.3% | [5]; [8] 94% | [5]; at 50.0 µM 80.9% | [6]; [8] 95% | [6]; at 50.0 µM 82.7%
inactive: [1]; [7] 11% | [2]; [7] 15% | [3]; [7] 20% | [4]; [7] 40% | [5]; [7] 29% | [6]; [7] 30%

COc1cc(C2SC(N)=Nc3c2c(C)nn3C(=O)c2ccccc2O)cc(OC)c1OC (stereo not given)
inactive: [1]; [7] -1% | [1]; at 50.0 µM 52.5% | [2]; [7] -10% | [2]; at 50.0 µM 39.9% | [3]; [7] -5% | [4]; [7] 3% | [4]; [8] 25% | [4]; at 50.0 µM 56.4% | [5]; [7] -1% | [6]; [7] 6% | [6]; at 50.0 µM 50.2%
active: [1]; [8] 80% | [2]; [8] 71% | [3]; [8] 75% | [3]; at 50.0 µM 79.8% | [5]; [8] 70% | [5]; at 50.0 µM 79.1% | [6]; [8] 86%
